Screening data deposited in PubChem by The Scripps Research Institute Molecular Screening Center.
PLCg1 inh – blocks human PLC-gamma1 enzyme activity; P19174; purified PLC-gamma1, fluorogenic substrate, fluorescence; inhibition, % at 12.2 µM; 370,000 tested, 0.84% active; in the data active = inhibition above about 9.5%
HGIII-sPLA2 inh – Blocks human group III sPLA2 activity | Q9NZ20 | QFRET BODIPY PC-A2 liposome hydrolysis, fluorescence | inhibition, % at 12.2 µM | 370,000 tested, 0.56% active;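 active = inhibition above mean plus 3 SD of compounds lying within the high and low control bounds, cut at about 19% in these data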
Target sequence (Q9NZ20 whole entry, looked up): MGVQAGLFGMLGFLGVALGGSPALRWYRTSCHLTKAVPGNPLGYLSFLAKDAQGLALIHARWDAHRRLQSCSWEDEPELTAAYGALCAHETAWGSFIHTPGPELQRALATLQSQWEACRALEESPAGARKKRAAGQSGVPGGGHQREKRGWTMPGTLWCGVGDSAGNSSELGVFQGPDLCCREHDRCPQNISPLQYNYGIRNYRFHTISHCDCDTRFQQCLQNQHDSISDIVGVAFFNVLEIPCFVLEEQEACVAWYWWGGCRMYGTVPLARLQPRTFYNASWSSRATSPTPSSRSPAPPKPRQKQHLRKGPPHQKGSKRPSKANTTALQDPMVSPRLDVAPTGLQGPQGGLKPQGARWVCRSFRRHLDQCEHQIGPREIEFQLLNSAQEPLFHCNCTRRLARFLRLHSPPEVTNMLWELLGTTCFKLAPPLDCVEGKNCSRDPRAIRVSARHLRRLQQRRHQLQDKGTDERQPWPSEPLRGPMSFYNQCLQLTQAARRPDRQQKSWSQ
KLK7 zymogen act – activates the human kallikrein-7 zymogen | 370,000 tested, 0.9% active | P49862 | AID 652039 | activation, % at 7 µM | purified proKLK7, EDANS-DABCYL substrate fluorescence; 100% is mature enzyme control, 0% vehicle;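 active = activation above the mean of all tested compounds plus 3 SD, computed per campaign excluding outliers beyond control limits, cut at about 13% in these data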
ADAM17 inh – inhibits human ADAM17 | P78536 | recombinant ADAM17, EDANS/DABCYL FRET peptide cleavage | inhibition, % at 6.95 µM | 370,000 tested, 0.83% active | AID 720648;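 active = inhibition above the mean of compounds lying between control limits plus 3 SD, set per campaign, cut at about 8.5% in these data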
ADAM10 inh – inhibits human ADAM10 | O14672 | recombinant ADAM10, EDANS/DABCYL FRET peptide cleavage, 3 h | inhibition, % at 7 µM | 370,000 tested, 0.62% active;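 active = inhibition above a per-campaign cutoff equal to the mean of compounds falling between control-based bounds plus 3 SD, cut at about 20% in these data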
PLCb3 inh – blocks human PLC-beta3 enzyme activity; AID 720704; Purified PLC-beta3, fluorogenic substrate, fluorescence; inhibition, % at 12.2 µM; Q01970; 370,000 tested, 0.18% active
PLCgamma1 ctr – counter-screen for PLC-beta3 inhibitors: inhibitors of human PLC-gamma1 | 3,300 tested, 3.1% active | inhibition, % at 12.3 µM | shares compounds with PLCg1 inh | purified PLC-gamma1, fluorogenic substrate, fluorescence; in the data active = inhibition above about 9.5%
PLCbeta3 conf – confirmation of human PLC-beta3 inhibitors | AID 743261 | purified PLC-beta3, fluorogenic substrate fluorescence | shares compounds with PLCg1 inh | 3,300 tested, 1% active | inhibition, % at 12.3 µM
Of the large screens only hits and unclear results are named; the others gave an inactive call (follow-up assays come after a bar, where shown). An excerpt weighted towards active compounds, which were near 3.4% of everything screened. Cut-off read from the data, not from the text of the source, unless noted: active = inhibition above about 11%; inactive = the rest.

N#Cc1ccc(S(=O)(=O)N2CCN(CC(=O)Nc3ccccc3C(=O)NC3CC3)CC2)cc1	PLCg1 inh 9.7 | PLCgamma1 ctr inactive | PLCbeta3 conf inactive
O=C1NC(=S)N/C1=C/c1cccc([N+](=O)[O-])c1	none
O=C1NC[C@@H](Cc2ccc(O)cc2)N(CCc2cc(C(F)(F)F)cc(C(F)(F)F)c2)C1=O	PLCb3 inh 11 | PLCgamma1 ctr inactive | PLCbeta3 conf inactive
COc1ccc(S[C@]2(C(=O)N3CCOCC3)CC(=O)N(C(=O)c3ccccc3)[C@@H]2c2ccc(OC)cc2)cc1	none
CCOC(=O)c1cc(-c2csc(Nc3c(C)cc(C)cc3C)n2)on1	PLCg1 inh 9.8 | PLCgamma1 ctr inactive | PLCbeta3 conf inactive
COc1ccc(S(=O)(=O)NCC(=O)NCc2cc(=O)n(C)c(=O)n2C)cc1C	PLCg1 inh 9.9 | PLCgamma1 ctr inactive | PLCbeta3 conf inactive
CCCCNC(=O)C[C@H]1C(=O)N(CCCOC)C2=CCCCC[C@]21C(=O)OC	none
Cc1cccc(CN2CCSc3sccc3C2=O)c1	PLCg1 inh 13 | PLCgamma1 ctr inactive | PLCbeta3 conf inactive
Cc1ccc(S(=O)(=O)N2Cc3ccccc3CC2C(=O)Nn2cnnc2)cc1 (configuration not stated)	none
CN1C(=O)c2ccccc2Sc2ccc(NC(=O)NC3CC3)cc21	none
Cc1ccc(NS(=O)(=O)c2ccc(OCC(=O)NCc3ccncc3)cc2)cc1	PLCb3 inh 11 | PLCgamma1 ctr inactive | PLCbeta3 conf inactive
COc1ccc(C(=O)Oc2ccc3c(c2)OCO3)cc1OC	none
Cc1ccc2nc(SC(C(=O)Nc3ccc(F)cc3)c3ccccc3)[nH]c2c1 (configuration not stated)	PLCg1 inh 13 | PLCgamma1 ctr inactive | PLCbeta3 conf inactive
CC[C@]12c3[nH]c4ccc(Cl)cc4c3CCN1C(=O)[C@@H](CC(=O)NCCN1CCOCC1)C[C@@H]2C(=O)N1CCN(C(=O)c2ccco2)CC1	PLCg1 inh 13 | PLCgamma1 ctr inactive | PLCbeta3 conf inactive
COc1ccc(CN2C[C@@]3(O)CC[C@@H](O)[C@@H](OC)[C@@H]3[C@@](C)(O)[C@@H]2CC=C(C)C)cc1	none
COc1ccc(F)cc1S(=O)(=O)n1cc(C)nc1-c1ccccc1	PLCb3 inh 11 | PLCgamma1 ctr inactive | PLCbeta3 conf inactive
COC(=O)Nc1cc(C)nc2ccccc12	none
COc1cc2c(cc1OC)C(SC)=NC1(CCCC1)C2	none
CC[C@]12c3[nH]c4ccc(Cl)cc4c3CCN1C(=O)[C@@H](CC(=O)NCc1ccco1)C[C@@H]2C(=O)N1CCN(C(=O)c2ccco2)CC1	none
COc1cccc(C(=O)NC2CC3CCCC(C2)N3CC(=O)Nc2ccc(N(C)C)cc2)c1 (configuration not stated)	PLCg1 inh 11 | PLCgamma1 ctr inactive | PLCbeta3 conf inactive
CCOC(=O)C(C)c1c(C)[nH]c(=S)[nH]c1=O (configuration not stated)	PLCg1 inh 11.0 | PLCgamma1 ctr inactive | PLCbeta3 conf inactive
COc1cc(OC)c(C(=O)Oc2ccc3c(c2)OCO3)cc1OC	PLCg1 inh 11 | PLCgamma1 ctr inactive | PLCbeta3 conf inactive
CC(C)CC(=O)N1CCC(C(=O)NCC2COc3ccccc3O2)CC1 (configuration not stated)	none
O=C(NCc1ccccc1)OCCCN1C(=O)CCC12CCCCC2	none
COCC(=O)N1[C@H](CO)[C@@H](c2ccc(-c3cccnc3)cc2)[C@H]1CN(C)S(=O)(=O)c1ccccc1[N+](=O)[O-]	none
CC(C)CCNC(=O)[C@H]1COC(O)([C@H](Cc2ccccc2)NC(=O)[C@@H](NC(=O)OCc2ccccc2)C(C)C)CN1C (some centres not stated)	none (no result: KLK7 zymogen act)
CCOc1cc(/C=C/c2ccc3cccc([N+](=O)[O-])c3n2)ccc1OCC(=O)N(C)C	none
Cc1ccc(OCc2nnc(SCC(=O)Nc3ccc(OCc4ccccc4)cc3)n2-c2ccc(Cl)cc2)cc1	none
O=C(NCCOc1ccccc1)c1ccc2c(c1)OCO2	PLCg1 inh 13 | PLCgamma1 ctr inactive | PLCbeta3 conf inactive
N/C(=N\OC(=O)CCCc1ccccc1)c1cccnc1	PLCb3 inh 12 | PLCgamma1 ctr inactive | PLCbeta3 conf inactive
Cc1cccc(C)c1-n1nnnc1C(c1cccs1)N1CCN(C/C=C/c2ccccc2)CC1 (configuration not stated)	none
CCOC(=O)c1ncn2c1C(=O)OC2(C)C	PLCg1 inh 15 | PLCgamma1 ctr inactive | PLCbeta3 conf inactive
CC1=C(C(=O)OC(C)C)C(c2cccc([N+](=O)[O-])c2)n2c(cc(=O)[nH]c2=S)N1 (configuration not stated)	PLCg1 inh 9.7 | PLCgamma1 ctr inactive | PLCbeta3 conf inactive
Cc1nn(-c2ccccc2)c(OC(=O)c2cccs2)c1S(=O)(=O)c1ccc([N+](=O)[O-])cc1	PLCg1 inh 15, PLCb3 inh 20 | PLCgamma1 ctr inactive | PLCbeta3 conf inactive
O=C(COC(=O)CCc1c[nH]c2ccccc12)NCCc1ccccc1	none
O=C(CSc1nnc(-c2ccccn2)n1-c1ccccc1)c1ccc2c(c1)OCO2	none
O=C(O)CC1=C(c2ccc(F)cc2)CCC1=O	PLCb3 inh 14 | PLCgamma1 ctr inactive | PLCbeta3 conf inactive
CCCCNc1c(-c2cccc(-c3cc(C(C)=O)cs3)c2)nc2ccc(C)cn12	PLCg1 inh 9.7 | PLCgamma1 ctr inactive | PLCbeta3 conf inactive
O=C(NC1CCCCN(Cc2ccc(OC(F)(F)F)cc2)C1=O)c1ccc2ccccc2c1 (configuration not stated)	none
COC(=O)C1=C(C)N(Cc2ccc(C(F)(F)F)cc2)C(=NCc2ccc3c(c2)OCO3)NC1c1cccc(Cl)c1 (configuration not stated)	none
O=C(NN1C(=O)NC2(CCCCC2)C1=O)c1ccc(Cl)c(Cl)c1	PLCg1 inh 11.6 | PLCgamma1 ctr inactive | PLCbeta3 conf inactive
CC(C)(C)N1Cc2nnn(Cc3ccccc3)c2-c2ccccc2S1(=O)=O	none
CC(C)(C)OC(=O)N1CCN(C(=O)c2[nH]cnc2C(=O)Nc2cccc(Cl)c2)CC1	PLCg1 inh 9.7 | PLCgamma1 ctr inactive | PLCbeta3 conf inactive
